Calls of active or inactive are those of the source. Unless noted, the rule behind the calls is not given here.

Assay [1] in a line: resazurin metabolic signal in HepG2 cells – cell-based, resazurin fluorescence, 24 h, PK04 Diversity Set, profiling panel (AID 1172). Note: test concentration not given here. As to conditions: HepG2 viability, higher = more signal.
Assay [2] is described as follows: budding yeast growth changes without added modifier – OD600, strain BY4716, 24 h, basal condition, primary screen (AID 1173). As to conditions: S. cerevisiae BY4716 growth, OD600, 24 h; higher = more signal, called active from +8 up or from −8 down.
A short description of assay [3]: viability profiling in MM1S myeloma cells – cell-based, resazurin fluorescence, basal, 24 h, PK04 Diversity Set, profiling panel (AID 1174).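 Note: MM1S multiple myeloma cell line; test concentration not given here.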 As to conditions: higher = more signal, called active from +8 up or from −8 down. For orientation: Resazurin is reduced to fluorescent resorufin, in cell work by metabolically active cells.
Assay [4] deals with Dihydroorotate dehydrogenase (quinone), mitochondrial (Plasmodium falciparum (isolate 3D7)) (UniProt Q08210). In words: inhibition of P. falciparum DHODH – biochemical, C-terminal His tag, absorbance 600 nm, primary screen (AID 1175).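 Note: recombinant parasite enzyme with a five histidine tag at its C terminus; test concentration not given here.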 As to conditions: PfDHODH enzyme, DCIP absorbance 600 nm; higher = more signal, called active from +8 up or from −8 down.
Sequence of Dihydroorotate dehydrogenase (quinone), mitochondrial (Plasmodium falciparum (isolate 3D7)) (Q08210 whole entry, looked up): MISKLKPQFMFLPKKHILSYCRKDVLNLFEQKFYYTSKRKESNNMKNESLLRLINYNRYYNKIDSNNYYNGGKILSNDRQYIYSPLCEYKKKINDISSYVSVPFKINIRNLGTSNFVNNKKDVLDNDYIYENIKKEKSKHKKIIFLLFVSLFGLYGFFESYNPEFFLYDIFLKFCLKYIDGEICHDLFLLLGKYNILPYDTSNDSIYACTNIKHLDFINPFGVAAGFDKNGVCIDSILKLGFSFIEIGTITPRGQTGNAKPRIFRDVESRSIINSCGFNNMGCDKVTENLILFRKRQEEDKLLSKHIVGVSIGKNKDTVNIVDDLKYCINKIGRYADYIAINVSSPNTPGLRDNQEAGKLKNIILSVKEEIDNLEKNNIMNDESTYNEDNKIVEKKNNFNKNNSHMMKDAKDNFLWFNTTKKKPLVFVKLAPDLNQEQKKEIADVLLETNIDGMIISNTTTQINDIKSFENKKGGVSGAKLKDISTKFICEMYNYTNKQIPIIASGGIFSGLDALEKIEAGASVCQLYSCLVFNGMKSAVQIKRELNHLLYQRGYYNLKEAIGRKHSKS
Assay [5] in a line: inhibition of PAO1 biofilm formation – strain PAO1, LB-PBS medium, absorbance 600 nm, primary screen (AID 1176). Note: test concentration not given here. Conditions: P. aeruginosa PAO1 growth/biofilm, A600, 12 h; higher = more signal.
A short description of assay [6]: growth modulation of vineyard yeast isolate – strain RM11-1a, OD600, basal, 24 h, primary screen (AID 1177).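 Note: cultures grown under basal conditions with no added stressor; test concentration not given here.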 As to conditions: S. cerevisiae RM11-1a growth, OD600, 24 h; higher = more signal, called active from +8 up or from −8 down.
The nature of assay [7]: growth of efflux-deficient E. coli DRC39 – strain DRC39, OD650, 24 h, E. coli filamentation inducers, primary screen (AID 1178).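 Note: growth measured as culture turbidity by optical density at 650 nm; test concentration not given here.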 As to conditions: E. coli DRC39 acrAB, higher = more signal, called active from +8 up or from −8 down.
Assay [8] can be described thus: growth of efflux-deficient E. coli DRC39 – strain DRC39, OD650, 48 h, E. coli filamentation inducers, primary screen (AID 1179).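 Note: screen aims at cell division blockers that make cells filament.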 As to conditions: E. coli DRC39 delta-acrAB growth, higher = more signal, called active from +8 up or from −8 down.
Assay [9] in a line: viability profiling in RPMI8226 myeloma cells – cell-based, resazurin fluorescence, basal, 24 h, PK04 Diversity Set, profiling panel (AID 1180).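 Note: RPMI8826 multiple myeloma cell line at 5000 cells per well; test concentration not given here.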 Conditions: higher = more signal.
Assay [10] concerns the target E3 ubiquitin-protein ligase XIAP (Homo sapiens) (UniProt P98170). In words: small molecules binding XIAP protein – biophysical, small-molecule microarray, fluorescence 635 nm, primary screen (AID 1181).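 Note: score merges 667 nm emission and signal to noise over triplicate slides.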 Conditions: higher = more signal.

Sequence of E3 ubiquitin-protein ligase XIAP (Homo sapiens) (P98170 whole entry, looked up): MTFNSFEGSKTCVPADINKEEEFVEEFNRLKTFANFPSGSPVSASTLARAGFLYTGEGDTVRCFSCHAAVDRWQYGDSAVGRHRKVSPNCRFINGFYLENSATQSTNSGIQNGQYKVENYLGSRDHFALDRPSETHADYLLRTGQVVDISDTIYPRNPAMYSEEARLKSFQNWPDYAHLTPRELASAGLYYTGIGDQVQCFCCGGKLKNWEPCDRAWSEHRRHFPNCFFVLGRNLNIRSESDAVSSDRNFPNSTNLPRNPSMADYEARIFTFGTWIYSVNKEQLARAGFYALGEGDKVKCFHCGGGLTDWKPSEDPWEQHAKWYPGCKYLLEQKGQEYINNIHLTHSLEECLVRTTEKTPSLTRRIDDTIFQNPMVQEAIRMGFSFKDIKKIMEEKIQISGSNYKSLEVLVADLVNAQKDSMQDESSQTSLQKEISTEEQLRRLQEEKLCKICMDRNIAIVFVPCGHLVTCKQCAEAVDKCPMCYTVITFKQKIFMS

Turning to `CC(=O)OC[C@H]1O[C@@H](ON=C(C)CCN2CCCc3nc(C)c(C)cc32)[C@H](OC(C)=O)[C@@H](OC(C)=O)[C@@H]1OC(C)=O`, the z-score in assay [1] is -0.288; in [2] it was 0.131 (inactive); in assay [3] it was 0.188 (inactive); in assay [5] it was -0.503 (inactive); in [6] it was -0.45 (inactive); in [7] it was -0.925 (inactive). Moreover, the figures for the z-score in assay [8] and in [9] were -1.26 (inactive) and 0.529, respectively. For the same molecule, the composite z-score in assay [4] is -2.04 (inactive); in assay [10] it was -0.138.

Take `CCOC(=O)[C@H](CC(C)C)NC(=O)CCC1CC(OC(=O)NCCc2ccc(F)cc2)CC2(CCCC(COC(=O)NCCc3ccccc3OC)O2)O1` (stereo not given in full): the z-score was -0.285 in assay [1]; -0.376 (inactive) in assay [2]; 0.311 (inactive) in assay [3]; 0.45 (inactive) in [5]; 0.354 (inactive) in [6]; 0.61 (inactive) in assay [7]. Also, the z-score in assay [8] was 0.376 (inactive); in [9] it was 0.441. In addition, the composite z-score was -0.991 (inactive) in assay [4] and -0.0565 in [10].

In the case of `CCOC(=O)NN=C1C[C@@H](O)[C@@H](O)[C@@H]2[C@@H]3C(=O)N(c4cccc(Oc5ccccc5)c4)C(=O)[C@@H]3CC[C@@H]12`, the z-score in [1] is 0.358; in assay [2], -0.22 (inactive); in assay [3] it was -0.285 (inactive); in assay [5] it was 0.225 (inactive); in [6] it was -0.114 (inactive); in assay [7] it was -0.347 (inactive). In addition, the z-score in assay [8] was -1.28 (inactive); in [9], 0.0541. Also, the composite z-score in assay [4] is -0.108 (inactive); in assay [10] it was -0.122.

Regarding `CC(CCN1CCCc2nc(C)c(C)cc21)=NO[C@@H](C)c1cc(-c2c(C)cc(C)cc2C)no1`, the z-score in [1] was -0.616; in assay [2] it was -1.54 (inactive); in [3], -0.012 (inactive); in [5] it was 0.0525 (inactive); in assay [6], 0.39 (inactive); in assay [7], 0.898 (inactive). Further, the figures for the z-score in assay [8] and in assay [9] were -0.158 (inactive) and 0.378, respectively. Moreover, the composite z-score in [4] was -0.837 (inactive); in [10], 0.194.

On to `COc1ccc(COC(=O)NN=C2C[C@@H](O)[C@@H](O)[C@@H]3[C@@H]4C(=O)N(Cc5ccccc5)C(=O)[C@@H]4CC[C@H]23)cc1`, for which the z-score in [1] was 1.35; in assay [2], 0.3 (inactive); in assay [3] it was 1.28 (inactive); in assay [5], 0.07 (inactive); in assay [6], -0.629 (inactive); in [7], 0.426 (inactive). The z-score in [8] was -0.463 (inactive); in assay [9], 0.635. Further, the composite z-score is -0.307 (inactive) in assay [4] and 0.152 in [10].

As to `COC(=O)[C@H]1[C@@H](O)[C@@]2(O)c3ccccc3O[C@@]2(c2ccccc2)[C@@H]1c1ccccc1`, the z-score is -0.314 in assay [1]; 0.358 (inactive) in assay [2]; -0.683 (inactive) in [3]; -0.175 (inactive) in [5]; 0.653 (inactive) in [6]; -0.306 (inactive) in assay [7]. The z-score is -0.446 (inactive) in [8] and -0.857 in [9]. For the same molecule, the composite z-score was 0.154 (inactive) in assay [4] and -0.173 in [10].

Regarding `CC(C)[C@@H](OCc1ccccc1)[C@H](C)C=NOC[C@@H](O)COCc1ccco1`, the z-score in assay [1] was -0.314; in [2] it was -11.9 (active); in assay [3], -0.911 (inactive); in assay [5], 0.429 (inactive); in assay [6], -1.12 (inactive); in [7], 0.7 (inactive). Also, the z-score was 0.43 (inactive) in assay [8] and -0.885 in assay [9]. For the same molecule, the values for the composite z-score in [4] and in assay [10] were -0.585 (inactive) and -0.0172, respectively.

Take `O=C1C[C@@H](O)[C@@H](O)[C@@H]2[C@@H]3C(=O)N(C[C@@H]4CCCO4)C(=O)[C@@H]3CC[C@@H]12`: the z-score in [1] is -0.429; in assay [2], 0.0532 (inactive); in assay [3] it was -0.272 (inactive); in assay [5], 0.565 (inactive); in [6] it was -0.129 (inactive); in assay [7] it was 0.469 (inactive). Moreover, the results for the z-score in assay [8] and in [9] were 0.582 (inactive) and -0.12, respectively. Also, the composite z-score is 0.204 (inactive) in assay [4] and -0.0989 in [10].

`CC(=O)Nc1ccc([C@@H]2N[C@H](C(=O)O)CC[C@H]2C)cc1`: the z-score in [1] was 0.219; in assay [2] it was -0.236 (inactive); in assay [3], -0.106 (inactive); in assay [5], 0.557 (inactive); in assay [6], 0.237 (inactive); in [7], 0.909 (inactive). In addition, the z-score in assay [8] was 0.781 (inactive); in assay [9], -0.625. Also, the composite z-score in assay [4] was 0.0947 (inactive); in [10], -0.0445.

For `CCOC(=O)NN=C1C[C@@H](O)[C@@H](O)[C@@H]2[C@@H]3C(=O)N(c4cccc(Oc5ccccc5)c4)C(=O)[C@@H]3CC[C@H]12`, the z-score in assay [1] is 0.287; in assay [2] it was -0.946 (inactive); in assay [3], -1.12 (inactive); in [5], 1.05 (inactive); in [6], -1.39 (inactive); in assay [7] it was 0.0624 (inactive). Further, the values for the z-score in [8] and in [9] were -0.642 (inactive) and 0.529, respectively. In addition, the composite z-score in assay [4] was -1.59 (inactive); in [10], -0.106.

On to `CCOC(=O)NN=C1C[C@@H](O)[C@@H](O)[C@@H]2[C@@H]3C(=O)N(Cc4ccccc4)C(=O)[C@@H]3CC[C@H]12`, for which the z-score is 1.16 in assay [1]; -0.892 (inactive) in assay [2]; 1.41 (inactive) in assay [3]; 0.483 (inactive) in assay [5]; -1.1 (inactive) in [6]; -0.077 (inactive) in assay [7]. Also, the z-score was 0.495 (inactive) in assay [8] and 1.89 in assay [9]. Further, the figures for the composite z-score in assay [4] and in assay [10] were -0.451 (inactive) and -0.27, respectively.

Take `O=C1[C@H]2[C@H]3[C@H](O)[C@H](O)CC(=NOCc4ccccc4)[C@@H]3CC[C@H]2C(=O)N1c1ccc(F)cc1F`: the z-score in assay [1] is 0.0979; in assay [2], -0.584 (inactive); in [3], 0.253 (inactive); in assay [5] it was 0.86 (inactive); in assay [6], -2.15 (inactive); in assay [7], -0.018 (inactive). For the same molecule, the z-score is -0.714 (inactive) in assay [8] and -1.19 in assay [9]. Besides, the composite z-score in assay [4] is -1.42 (inactive); in [10] it was -0.0563.

For the molecule `CO[C@@H]1COC(=O)[C@@H](C)COC(=O)[C@@H](C)NC(=O)CC=C[C@@H]1C`, the z-score in assay [1] was -0.373; in assay [2], -0.792 (inactive); in assay [3], 1.2 (inactive); in [5], -0.136 (inactive); in assay [6], -1.99 (inactive); in assay [7] it was -0.98 (inactive). Moreover, the z-score was -1.13 (inactive) in [8] and 0.635 in assay [9]. Besides, the composite z-score in assay [4] is -4.92 (inactive); in [10] it was -0.271.

The values are drawn from PubChem BioAssay.
